Most compounds without a hit are left out; they make up all but 27% or so of the library.
sEH act – soluble epoxide hydrolase activators, primary screen, biochemical, human sEH; Bifunctional epoxide hydrolase 2 (Homo sapiens), P34913; purified human sEH enzymatic activity, activator screen; activation, % at 2 µM; 91,000 compounds, 0.04% hits; in the data active means activation above about 37%
sEH inh – soluble epoxide hydrolase inhibitors, primary screen, biochemical, human sEH; 91,000 compounds, 0.34% hits; recombinant human sEH enzymatic activity assay; inhibition, % at 2 µM; Bifunctional epoxide hydrolase 2 (Homo sapiens), P34913; in the data active means inhibition above about 80%
CYP2C9 inhib – blockers of cytochrome P450 2C9 activity – biochemical, luminescence, ADME assay, primary screen. CYP2C9 Supersomes, luciferin-H conversion. inhibition, % at 5 µM. 96,000 compounds, 20% hits. AID 777, 2007;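 active means blocking of liver enzyme CYP2C9 beyond about 50% at 5 µM, limit read from the data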
Target sequence (P11712 whole entry, looked up): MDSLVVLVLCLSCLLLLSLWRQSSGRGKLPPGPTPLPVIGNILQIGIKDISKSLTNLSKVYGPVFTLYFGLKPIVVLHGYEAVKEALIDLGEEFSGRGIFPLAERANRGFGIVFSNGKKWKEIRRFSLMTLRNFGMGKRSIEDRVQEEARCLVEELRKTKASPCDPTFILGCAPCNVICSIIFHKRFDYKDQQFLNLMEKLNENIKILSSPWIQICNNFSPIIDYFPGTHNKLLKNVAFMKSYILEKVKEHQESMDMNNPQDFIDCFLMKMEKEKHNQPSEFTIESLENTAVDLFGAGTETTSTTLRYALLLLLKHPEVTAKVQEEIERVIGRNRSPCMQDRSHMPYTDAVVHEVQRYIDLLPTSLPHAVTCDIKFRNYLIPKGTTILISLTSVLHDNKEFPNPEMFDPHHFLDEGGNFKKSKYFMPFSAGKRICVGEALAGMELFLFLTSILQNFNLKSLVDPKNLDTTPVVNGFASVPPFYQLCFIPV
CYP2C19 act – human CYP2C19 activators, primary screen, biochemical, luminescence; Cytochrome P450 2C19 (Homo sapiens), P33261; recombinant CYP2C19, luciferin-H EGE luminescence; active compounds read high; 0 = fully inhibited enzyme, 1 = untreated enzyme; activation factor at 5 µM; 96,000 tested, under 10 active;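 active means activation factor of at least 2 at 5 µM in the primary screen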;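 further: 0 = wells with 2.5 mM tranylcypromine and 1 = vehicle-only wells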
CYP2C19 inh – blockers of cytochrome P450 2C19 activity – biochemical, luminescence, ADME assay, primary screen; P33261; CYP2C19 Supersomes, luciferin-H EGE luminescence, 30 min; inhibition, % at 5 µM; 96,000 compounds, 21% hits; AID 778, 2007;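 active means CYP2C19 inhibition above a set limit at 5 µM in the primary screen, cut at about 50% in these data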;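 further: plate controls were negative control wells for no effect and 2.5 mM tranylcypromine positive control for full effect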
CYP2C9 activ – human CYP2C9 activators, primary screen, biochemical, luminescence; Cytochrome P450 2C9 (Homo sapiens), P11712; recombinant CYP2C9, luciferin-H conversion; active compounds read high; factor 1 = untreated enzyme, 0 = blocked; activation factor at 5 µM; 96,000 compounds, 1.4% hits; AID 1024, 2008;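 active means activation factor of 2 or more for CYP2C9 at a 5 µM dose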;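 further: 0 = sulfaphenazole-blocked wells and 1 = vehicle-only wells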
The depositor's hits bear a star; x = no result shown.

SMILES	sEH act	sEH inh	CYP2C9 inhib	CYP2C19 act	CYP2C19 inh	CYP2C9 activ
CC(C)C12CN3CC(C(C)C)(CN(C1)C3c1ccc3c(c1)OCO3)C2=O (stereo not drawn)	-6	6	75*	0.1	92*	0.2
C=CCn1c(NCc2ccc3c(c2)OCO3)nc2ccccc21	-2	3	73*	0.1	95*	0.3
CSC1=NCCN1C(=O)c1c(-c2ccccc2Cl)noc1C	0	-2	18	0.3	71*	0.8
CC(C)(C)C(=O)Nc1ccc(C(=O)NNC(=O)Cc2ccccc2)cc1	-4	4	-25	1.1	-8	1.3
Cc1cc(C(=O)CSc2ccc(Cl)cc2)cc(C)c1OC(=S)N(C)C	-13	12	67*	0.6	44	0.3
Cc1noc(C)c1S(=O)(=O)N(CC(=O)N1CCn2c1nc1ccccc12)c1ccc(C(C)C)cc1	11	-14	87*	0.4	58*	0.1
COCCn1c(SCc2ccc(C(=O)OC)o2)nc2ccccc2c1=O	-14	12	92*	0	98*	0.1
Cc1ccc(CNc2ccc(N3CCOCC3)c(C(=O)O)c2)s1	3	-5	-6	1	-5	1.1
CC(=O)Nc1ccc(N2CCCC2)cc1	11	-8	-16	0.9	7	1.2
CC12CCC(C(=O)NCC3CCCO3)(OC1=O)C2(C)C (stereo not drawn)	6	-5	-4	1.1	-8	1
COc1ccccc1N1CCN(C(=O)CSc2nnc(NC(=O)C3CC3)s2)CC1	x	x	82*	0.7	33	0.2
COc1ccc(-c2noc(CN(C)S(=O)(=O)c3ccccc3)n2)cc1OC	-5	0	x	x	x	x
C=CCSC1=C(C#N)C(c2ccc(OCC)cc2)CC(=O)N1 (stereo not drawn)	x	x	65*	0.2	82*	0.4
COc1ccc(CNC(=O)c2cccc3c2C(=O)N(Cc2cccnc2)C3)cc1	x	x	76*	0.5	55*	0.2
COc1ccccc1N1CCN(S(=O)(=O)c2cccc(F)c2)CC1	-4	9	89*	0	96*	0.1
O=C(c1ccncc1)N(Cc1cc2ccccc2[nH]c1=O)C1CCCCC1	-18	18	74*	0.1	90*	0.3
Cc1ccc(C)n1-c1ccc(C(=O)NCC2CCCO2)cc1 (stereo not drawn)	x	x	18	0.4	58*	0.8
COc1ccc(C2CC(=O)C(C=NCCN3CCN(C(C)=O)CC3)=C(O)C2)cc1OC (stereo not drawn)	x	x	-6	1	-4	1.1
CCOC(=O)C1=C(C)Nc2ncnn2C1c1cc(OC)ccc1OC (stereo not drawn)	-3	5	19	1	-4	0.8
O=C(COC(=O)[C@H](Cc1ccccc1)NS(=O)(=O)c1ccccc1F)NC1CCCCC1	-36	37	46	0.8	17	0.5
CCCCNC(=O)CCNS(=O)(=O)c1ccc(C)cc1	-4	2	-161	0.8	18	2.6*
COc1ccccc1CNC(=O)C1CCCN(S(=O)(=O)c2c(C)[nH]c(=O)[nH]c2=O)C1 (stereo not drawn)	-13	14	8	1.1	-8	0.9
COc1ccc(Cl)cc1NS(=O)(=O)c1cc(Cl)ccc1OC	-14	13	11	1.1	-6	0.9
COc1cc(-c2nnc3sc(-c4ccco4)nn23)cc(OC)c1OC	x	x	65*	0.6	36	0.4
Cc1nc2c(sc3nc4c(cc32)COC(C)(C)C4)c(=O)o1	6	-8	72*	0.8	16	0.3
SMILES	sEH act	sEH inh	CYP2C9 inhib	CYP2C19 act	CYP2C19 inh	CYP2C9 activ
CCCc1nnc(NC(=O)CCC(=O)Nc2ccc(F)cc2)s1	-4	8	28	0.9	14	0.7
COc1ccc(N2CC(C(=O)OCC(=O)NCc3ccccc3)CC2=O)cc1 (stereo not drawn)	5	-3	13	1.1	-6	0.9
Cn1c(=O)[nH]c(=O)c2c1nc(Br)n2CCSc1nc2ccccc2o1	8	-6	23	0.8	24	0.8
Cc1cccc(OCCn2c(=S)[nH]c3ccccc32)c1	0	6	x	x	x	x
CCOC(=O)c1cccc(NC(=O)CSc2nnc(-c3ccncc3)n2CCCOC)c1	-16	15	64*	0.5	50*	0.4
CCCc1noc2c1/C(=N\O)CC(c1ccccc1)C2 (stereo not drawn)	0	3	x	x	x	x
CCOc1c(Br)cc(CNc2ccc3c(c2)OCCO3)cc1OC	3	-1	86*	0.1	86*	0.1
CCOc1ccccc1-c1cc(-c2ccc(OC)cc2)nc2c1c(=O)n(C)c(=O)n2C	x	x	28	1.1	-7	0.7
Cc1ccc(C(=O)Oc2ccc(C(=O)COC(=O)C3CC(=O)N(Cc4ccco4)C3)cc2)cc1 (stereo not drawn)	-9	8	x	x	x	x
COc1ccc(C(=O)NCCc2cn3ccc(C)cc3n2)cc1	3	-4	24	0.3	75*	0.8
CCOc1ccc(-c2nc(-c3cccnc3)no2)cc1	-6	3	x	x	x	x
CCC(=O)N1CCc2cc(S(=O)(=O)CCC(=O)NCCC3=CCCCC3)ccc21	-87	86*	53*	0.9	13	0.5
CCSc1nc2c(c(=O)[nH]1)C(c1ccncc1)C(C(=O)OC)=C(C)N2 (stereo not drawn)	1	0	52*	0.2	76*	0.5
Cc1nc2sccn2c1P(c1c(C)nc2sccn12)c1c(C)nc2sccn12	x	x	63*	0.3	72*	0.4
CCC1(C)N=c2c(c(=O)n(C)c(=O)n2C)=NO1 (stereo not drawn)	9	-7	-12	1.1	-14	1.1
O=c1c2ccccc2nnn1CSc1nnc(-c2ccco2)o1	x	x	39	0.6	35	0.6
Cn1cnnc1SCC(=O)NCc1cccc(C(F)(F)F)c1	6	-5	4	0.5	48	1
CCOC(=O)c1sc2nc(NC(=O)COc3ccccc3)sc2c1C	3	-2	86*	0.5	51*	0.1
Cc1cccc(OCCCc2c(C)n[nH]c2C)c1	x	x	57*	0.1	92*	0.4
Nc1cccnc1Sc1cc(Cl)cc(Cl)c1	0	2	-72	0.5	48	1.7
Clc1ccccc1OCCn1ccnc1	-4	9	74*	0.3	66*	0.3
CSc1cccc(NC(=O)CN(Cc2ccc(Cl)cc2)S(C)(=O)=O)c1	-6	2	92*	0.1	92*	0.1

Screening results (PubChem)
